SMILES strings stand for the structures. About 83,000 compounds went through this panel and 20% of them were active in at least one assay; those are over-represented in the sample as a whole.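 96-well plates, one dose, 48 hours. Percent growth reported; active if below 10.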 Unmarked numbers belong to inactive results. Activity calls are given as the source filed them.

The experiment relates to UO-31 renal. As to the kind of experiment: NCI-60 one-dose screen, 48 h (100 = growth as untreated, 0 = no growth, -100 = all killed). The settings on record: 10 µM unless noted.
In the case of `Cc1ccc(NC(=O)N[C@@H](Cc2cc(F)cc(F)c2)C(=O)NC2C(=O)N3CCC[C@H]3C(=O)N3CCCC[C@H]3C(=O)N[C@@H](C)C(=O)N3C[C@H](C)C[C@H]3C(=O)O[C@H]2C)c(F)c1` (some centres undefined), the growth is 30.2%.

Regarding `COc1ccc(/C=C/C(=O)c2nnn(-c3ccc(C(=O)O)cc3)c2C)cc1OC`, the growth was 79.3%. For `O=C(Nc1cc(F)cc2cccnc12)c1cnc(N2CCOCC2)cn1`, the growth was 46.1%.

In the case of `Oc1ccccc1-c1nnc(SCc2ccc(O)c3ncccc23)o1`, the growth was 14.7%. As for `COc1cc(/C=C2\SC(=O)NC2=O)ccc1OCC(=O)Nc1ccc(C(=O)/C=C/c2cc3ccccc3nc2Cl)cc1`, the growth is 66.1%. As for `Nc1nc(-c2cccc([N+](=O)[O-])c2)c(N=Nc2ccccc2Cl)s1`, the growth was 63.8%. The value for `Oc1ccc(-c2nnc(SCc3ccc(O)c4ncccc34)o2)cc1` was -5.74% (active); that for `C[C@H]1[C@H](C)CC[C@]2(COC(=O)c3cccnc3)CC[C@]3(C)C(=CC[C@@H]4[C@@]5(C)CCCNC(C)(C)[C@@H]5CC[C@]43C)[C@H]12` was 59.3%. Turning to `O=c1[nH]c2cc(Cl)ccc2n1C1CCN(c2ccc3nnc(Cl)n3n2)CC1`, the growth is -30.9% (active). As for `COc1ccc(N2CCN(C(=O)CSc3ccc(-c4nc5cc(C)c(C)cc5[nH]4)cn3)CC2)cc1`, the growth is 65.1%.

As for `Cc1cc(F)cc(NS(=O)(=O)c2ccc(-c3cnc(C4CC4)o3)cc2)c1`, the growth was 43.2%.

Turning to `Oc1ccc(CSc2nnc(-c3ccncc3)o2)c2cccnc12`, the growth is 12.4%. In the case of `O=C(COc1ccc(/C=C2\SC(=O)NC2=O)cc1)Nc1ccc(C(=O)/C=C/c2cc3ccccc3nc2Cl)cc1`, the growth is 57.6%. Regarding `O=C(Nc1cccc(Cl)c1)Nc1nc2ccc([N+](=O)[O-])cc2s1`, the growth was 7.26% (active). With `Cn1cc(-c2nn3cc(-c4cccnc4)nc3s2)c2cc(F)ccc21`, the growth was 70.5%.

As to `COc1ccc(CCN2C(=O)/C(=C/c3nc(CO)cs3)SC2=S)cc1`, the growth was 34%. As for `C/C(=N\NC(=S)Nc1ccc(Br)cc1)c1cc2ccccc2oc1=O`, the figure is 19.5%; as for `O=C1[C@H]2Cc3c([nH]c4ccccc34)[C@@H](c3ccc(Cl)cc3)N2C(=O)CN1C1CCN(Cc2c(Cl)cccc2Cl)CC1`, 2.51% (active). For the compound `O=C1[C@H]2Cc3c([nH]c4ccccc34)[C@@H](c3c(Cl)cccc3Cl)N2C(=O)CN1C1CCN(Cc2ccccc2)CC1`, the growth was 75.9%. For the compound `Oc1ccccc1-c1nnc(SCc2ccc(O)c3ncccc23)n1-c1ccccc1`, the growth was -9.38% (active). For the compound `CC1=C2C(=C[C@@](C)(COS(N)(=O)=O)[C@@H]2O)C(=O)[C@](C)(O)C12CC2`, the growth was 54.6%. On to `CC1(COc2ccc3ncc(C#Cc4cncc(C(=O)Nc5cc(C(C)(C)C)on5)c4)n3n2)COC1`, for which the growth is 26.9%.

`NC(=S)N/N=C(/C=C/c1cn(-c2ccccc2)nc1-c1ccc(Cl)cc1)c1cc2ccccc2oc1=O`: the growth is 28.5%.

`O=C(/C=C1\C=CN(CCCCO)c2ccccc21)n1ccc2ccccc21`: the growth is 74.3%. For `Cc1cc(NS(=O)(=O)c2ccc(-c3cnc(C4CC4)o3)cc2)ccc1I`, the growth is 48.7%. Turning to `Oc1ccc(CSc2nnc(-c3ccccc3)o2)c2cccnc12`, the growth is 1.52% (active). Take `CS(=O)(=O)c1ccc2c(c1)c1c(n2S(=O)(=O)c2ccc(Cl)cc2)CCCC1`: the growth was 37.8%. For the compound `CN(C)C(=O)c1ccccc1-n1cnc2ccccc2c1=O`, the growth was 92.8%. As for `C=C(C)C(=O)O[C@H]1C[C@@]2(C)OC(=CC2=O)[C@H](C)[C@H](O)[C@H]2OC(=O)C(=C)[C@@H]21`, the figure is 53.9%; as for `O=C(Nc1cc(Cl)cc(Cl)c1)Nc1nc2ccc([N+](=O)[O-])cc2s1`, 6.95% (active).

On to `C#C[C@]1(O)CC[C@H]2[C@@H]3CC=C4c5sc(Nc6ccc(OC)nc6)nc5CC[C@]4(C)[C@H]3CC[C@@]21C`, for which the growth was 32.6%. Consider `CCOc1ccc2nc(NC(=O)Nc3ccccc3C)sc2c1`, for which the growth was 66.3%.

For `CN(c1ccc(Br)cc1)S(=O)(=O)c1ccc(-c2cnc(C3CC3)o2)cc1`, the growth was 44.4%.

Turning to `CCNC(=NCCCN(C)C)N/C(N)=N/c1nc2ccccc2s1`, the growth was 64.3%. For `Cc1cc(Cl)cc(NS(=O)(=O)c2ccc(-c3cnc(C4CC4)o3)cc2)c1`, the growth is 43.8%. Consider `N/C(=N\c1nc2ccc([N+](=O)[O-])cc2s1)C(Cl)(Cl)Cl`, for which the growth was 43.8%. As to `CS(=O)c1nccc(-c2c(-c3ccc(F)c(OCCc4ccc(F)cc4)c3)nc3sccn23)n1` (centres undefined), the growth was -45.1% (active). For `CN(c1ccc(F)cc1)S(=O)(=O)c1ccc(-c2cnc(C3CC3)o2)cc1`, the growth was 44.5%. Take `Cc1cn(-c2cc(NC(=O)c3cncc(C#Cc4cnc5ccc(OCCCS(C)(=O)=O)nn45)c3)cc(C(F)(F)F)c2)cn1`: the growth is 38.3%.

The values above are taken from PubChem BioAssay (NCI).
